Each compound was assayed on Plasmodium falciparum (assay: GSK_TCMDC: Inhibition of Plasmodium falciparum Dd2 in whole red blood cells, using parasite LDH activity as an index of growth. Test compounds present at 2uM).
Format: functional

In order of rising Inhibition:
1. Nc1nc(O)c2c(n1)CCc1c(Br)cccc1-2  0%
2. COc1ccc(-c2nc3c(N)nc(N)nc3nc2-c2ccccc2Cl)cc1.COc1ccc(-c2nc3nc(N)nc(N)c3nc2-c2ccccc2Cl)cc1.Cl  0%
3. CCCc1ccc(NC(=O)c2ccc(CN3CCCN(Cc4ccc(OC)cc4)CC3)cc2)cc1.O=C(O)C(F)(F)F  0%
4. CCOC(=O)C(CO)NC(=O)c1ccc([N+](=O)[O-])o1 (configuration not stated)  2%
5. CC[C@H](C)CNC(=O)c1cncc(-c2cccc(CN3CCC(N4CCCC4)CC3)c2)c1.O=C(O)C(F)(F)F  5%
6. CC(C)(C)C1CC(=O)CC2C(=O)N(c3ccc(Br)cc3)C(=O)C21 (configuration not stated)  7%
7. CC(C)(C)c1ccc(CNC(=O)c2cc(CNC3CCNCC3)ccc2O)cc1  8%
8. CC1CN(Cc2ccc(-c3cccc(-c4nc5cc(F)ccc5[nH]4)c3)cc2)CC(C)O1.O=C(O)C(F)(F)F (configuration not stated)  20%
9. CCc1cc(Br)c(CNCCCNc2cc(=O)c3ccccc3[nH]2)s1.Cl  45%
10. O=C(NCc1cc2c(cc1Cl)OCO2)c1ccc(CNC2CCN(Cc3ccccc3)CC2)cc1.O=C(O)C(F)(F)F  47%
11. Cl.O=C(O[C@H]1CN[C@H](C#Cc2cc3ncnc(Nc4ccc5c(ccn5S(=O)(=O)c5cccs5)c4)c3s2)C1)N1CCOCC1  48%
12. CS(=O)(=O)CCNc1cc(N2CCc3ncnc(Nc4ccc(OCc5cccc(F)c5)c(Cl)c4)c3C2)ncn1  50%
13. COc1ccc(S(=O)(=O)Nc2cc(Br)cc3c2OCCC3)cc1N1CCN(C(=O)C(Cl)(Cl)Cl)CC1  51%
14. COc1cccc(NC(=O)NC2CCN(c3ccnc(Nc4cc(OC)c(OC)c(OC)c4)n3)C2)c1 (configuration not stated)  57%
15. COc1ccc(CNC2Cc3ccccc3C2)cc1-c1ccc(S(=O)(=O)NCCN2CCCC2)cc1.O=C(O)C(F)(F)F  61%
16. O=C(NC1CCN(CCC[C@]2(c3ccc(Cl)c(Cl)c3)CCCN(C(=O)c3ccccc3)C2)CC1)c1ccc(F)cc1  68%
17. Oc1ccc(-c2ccccc2)cc1CN1CCCCC1  70%
18. CCc1ccc(-c2cnc(N)c3cc(-c4ccnc(N)n4)ccc23)cc1  70%
19. CNC(=O)COc1cc(C)c(C2CCN(CCCCNC(=O)c3ccc(-c4ccc(C(F)(F)F)cc4)cc3)CC2)cc1C  72%
20. COc1ccc2ncc(Cl)c(N3CCC(CCNCc4ccc5c(n4)NC(=O)CS5)CC3)c2c1.Cl  82%
21. COc1cccc(Nc2nc(NCCO)c3ccccc3n2)c1.Cl  88%
22. Cc1ccccc1Nc1cc(Nc2ccccc2C)c2ccccc2n1  93%
23. O=C(Nc1cccc(CN2CCCN(Cc3ccc(O)cc3)CC2)c1)c1ccc(-c2ccccc2)cc1.O=C(O)C(F)(F)F  93%
24. Cc1noc(C)c1-c1ccc(C(=C2CCCCCC2)c2ccc(O)cc2)cc1  96%
25. CCOC(=O)c1ccc(-c2cnoc2-c2cc(CC)c(OC)cc2O)o1  97%
26. Cc1cccc2nc(-c3cccc(-c4cccc(CNC(C)C)c4)c3)[nH]c12.O=C(O)C(F)(F)F  98%
27. O=C(O)C(F)(F)F.c1ccc(CCNCc2ccc(-c3ccc(CNC4CCN(Cc5ccccc5)CC4)cc3)nc2)cc1  99%

What follows are compounds tested on HepG2 (assay: GSK_TCMDC: Percent inhibition of human HepG2 cell line. Test compounds present at 10uM.).
Format: functional

In order of falling Inhibition:
1. O=C(C=Cc1ccc(Cl)c(Cl)c1)NCCCCCN1CCCC(CCCNC(=O)/C=C/c2ccccc2)C1 (configuration not stated)  92%
2. Nc1nc(O)c2c(n1)CCc1c(Br)cccc1-2  66%
3. O=C(NC1CCN(CCC[C@]2(c3ccc(Cl)c(Cl)c3)CCCN(C(=O)c3ccccc3)C2)CC1)c1ccc(F)cc1  52%
4. CCCc1ccc(NC(=O)c2ccc(CN3CCCN(Cc4ccc(OC)cc4)CC3)cc2)cc1.O=C(O)C(F)(F)F  47%
5. COc1ccc(-c2nc3c(N)nc(N)nc3nc2-c2ccccc2Cl)cc1.COc1ccc(-c2nc3nc(N)nc(N)c3nc2-c2ccccc2Cl)cc1.Cl  45%
6. CC(C)(CNC(=O)C1CCN(CCOc2ccc(Cl)cc2)CC1)c1nc(-c2ccc(Cl)c(O)c2)c(-c2ccncc2)[nH]1.Cl  40%
7. COc1ccc(CNC2Cc3ccccc3C2)cc1-c1ccc(S(=O)(=O)NCCN2CCCC2)cc1.O=C(O)C(F)(F)F  40%
8. CNC(=O)COc1cc(C)c(C2CCN(CCCCNC(=O)c3ccc(-c4ccc(C(F)(F)F)cc4)cc3)CC2)cc1C  38%
9. CC(C)Nc1ccc(Nc2ccnc3cc4ccccc4cc23)cc1  37%
10. CCc1ccc(-c2cnc(N)c3cc(-c4ccnc(N)n4)ccc23)cc1  37%
11. CN1CCN(c2nc(NCCc3ccc(O)cc3)nc(NCc3ccccc3-c3ccc(C(F)(F)F)cc3)n2)CC1  35%
12. O=C(O)C(F)(F)F.c1ccc(CCNCc2ccc(-c3ccc(CNC4CCN(Cc5ccccc5)CC4)cc3)nc2)cc1  34%
13. COc1ccc2ncc(Cl)c(N3CCC(CCNCc4ccc5c(n4)NC(=O)CS5)CC3)c2c1.Cl  33%
14. O=C(Nc1cccc(CN2CCCN(Cc3ccc(O)cc3)CC2)c1)c1ccc(-c2ccccc2)cc1.O=C(O)C(F)(F)F  33%
15. CN(C)c1ccc(-c2csc(C(=O)NCC3CCN(CCC(C)(C)C)C3)c2)cc1.O=C(O)C(F)(F)F (configuration not stated)  29%
16. Cc1cccc2nc(-c3cccc(-c4cccc(CNC(C)C)c4)c3)[nH]c12.O=C(O)C(F)(F)F  29%
17. Cc1ccccc1Nc1cc(Nc2ccccc2C)c2ccccc2n1  28%
18. CC1CN(Cc2ccc(-c3cccc(-c4nc5cc(F)ccc5[nH]4)c3)cc2)CC(C)O1.O=C(O)C(F)(F)F (configuration not stated)  28%
19. Cc1ccnc(NC(c2cccc(OCc3ccccc3)c2)c2ccc3cccnc3c2O)c1 (configuration not stated)  26%
20. CC(C)C[C@H](Nc1ccc(C#N)c2ccccc12)C(=O)NC(C)(C)C12CC3CC(CC(C3)C1)C2.O=C(O)C(F)(F)F  19%
21. CCc1c(CCNCCCCCCNCCc2ccc(OC)c(OC)c2C)ccc(OC)c1OC.Cl  16%
22. Cc1ccc(CN2CCN(c3cc4c(cc3Cl)CCN4C(=O)Cc3ccc(NC(=O)c4ccc(C(F)(F)F)cc4)cc3)CC2)cc1  15%
23. CCOC(=O)c1ccc(-c2cnoc2-c2cc(CC)c(OC)cc2O)o1  12%
24. O=C(NCc1cc2c(cc1Cl)OCO2)c1ccc(CNC2CCN(Cc3ccccc3)CC2)cc1.O=C(O)C(F)(F)F  11%
25. COc1cccc(NC(=O)NC2CCN(c3ccnc(Nc4cc(OC)c(OC)c(OC)c4)n3)C2)c1 (configuration not stated)  8%
26. CC(C)(C)c1ccc(CNC(=O)c2cc(CNC3CCNCC3)ccc2O)cc1  6%
27. CCc1cc(Br)c(CNCCCNc2cc(=O)c3ccccc3[nH]2)s1.Cl  6%
28. COc1ccc(S(=O)(=O)Nc2cc(Br)cc3c2OCCC3)cc1N1CCN(C(=O)C(Cl)(Cl)Cl)CC1  4%
29. O=C(NCCN1CCCCC1)c1ccc(CNC(=O)c2ccc(O)c(-c3ccc(Cl)c(Cl)c3)c2)cc1  3%
30. Oc1ccc(-c2ccccc2)cc1CN1CCCCC1  3%
31. COc1cccc(Nc2nc(NCCO)c3ccccc3n2)c1.Cl  1%
32. O=C(O)C(F)(F)F.O=C1OC2(CCN(Cc3cccc(-c4ncc[nH]4)c3)CC2)CN1CCNCc1ccccc1  0%
33. COc1ccc2c(ccc3c2ncc2c(=O)n(-c4ccccc4)[nH]c23)c1  0%
34. CC(CCCCOCCc1ccccc1)NCC(O)c1cc(Cl)c(N)c(Cl)c1 (configuration not stated)  0%
35. Cl.O=C(O[C@H]1CN[C@H](C#Cc2cc3ncnc(Nc4ccc5c(ccn5S(=O)(=O)c5cccs5)c4)c3s2)C1)N1CCOCC1  0%
36. CC[C@H](C)CNC(=O)c1cncc(-c2cccc(CN3CCC(N4CCCC4)CC3)c2)c1.O=C(O)C(F)(F)F  0%
37. Cc1noc(C)c1-c1ccc(C(=C2CCCCCC2)c2ccc(O)cc2)cc1  0%
38. CC(C)(C)C1CC(=O)CC2C(=O)N(c3ccc(Br)cc3)C(=O)C21 (configuration not stated)  0%
39. CS(=O)(=O)CCNc1cc(N2CCc3ncnc(Nc4ccc(OCc5cccc(F)c5)c(Cl)c4)c3C2)ncn1  0%
40. CCOC(=O)C(CO)NC(=O)c1ccc([N+](=O)[O-])o1 (configuration not stated)  0%

Source: ChEMBL document CHEMBL1157539, “Thousands of chemical starting points for antimalarial lead identification” (Nature, 2010)
